# Screening data from PubChem BioAssay.
# A selection: hits, their analogues and other compounds. The true share with any hit is near 12%.
# PostGolgi yeast: growth inhibition of a yeast mutant, post-Golgi transport screen. post-Golgi transport phenotypic cell assay. inhibition, % at 10 µM. actives 0.9% (n = 98,000). AID 739;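 also: yeast cells grown in 1536-well plates; yeast grown about 18 h at 30C before absorbance read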
# D1 mod: allosterically modulates the human D1 dopamine receptor. actives 5.9% (n = 58,000). B-score at 10 µM. P21728. HEK293 D1, CRE-luciferase, dopamine EC30 potentiation; actives deviate in either direction;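 active = luminescence count or its row- and column-corrected plate score outside the 99.7% band of the plate's sample wells, on either side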
# Target sequence (P21728 whole entry, looked up): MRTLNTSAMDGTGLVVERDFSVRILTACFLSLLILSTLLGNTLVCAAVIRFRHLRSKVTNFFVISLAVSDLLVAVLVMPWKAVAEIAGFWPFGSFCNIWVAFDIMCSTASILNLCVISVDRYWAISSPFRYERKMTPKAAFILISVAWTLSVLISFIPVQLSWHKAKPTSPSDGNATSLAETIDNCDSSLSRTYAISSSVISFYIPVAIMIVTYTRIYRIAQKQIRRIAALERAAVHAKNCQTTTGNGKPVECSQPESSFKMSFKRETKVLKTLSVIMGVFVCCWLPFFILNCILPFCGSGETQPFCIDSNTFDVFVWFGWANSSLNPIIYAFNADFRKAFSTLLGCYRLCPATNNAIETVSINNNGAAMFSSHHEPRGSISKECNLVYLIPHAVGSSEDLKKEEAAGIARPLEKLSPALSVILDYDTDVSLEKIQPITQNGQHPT
# Cav3 T inh: blocks human Cav3.2 T-type calcium channel; O95180; Cav3.2-expressing cells, Fluo-4 calcium fluorescence FDSS; hits give low values; B-score at 10 µM; actives 4% (n = 100,000); AID 449739;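 active = single-dose well whose peak fluorescence ratio is a statistical outlier from its plate by either plate-standardised score or position-corrected B-score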
# DAT uptake mod: modulates human dopamine transporter uptake under cocaine. B-score at 10 µM. Q01959. AID 449768. actives 1.3% (n = 110,000). LLC-PK1 hDAT cells, [14C]-dopamine uptake with cocaine IC80; actives deviate in either direction;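 active = Z score or B-score, a plate-position-corrected score, falls beyond the plate's 99.7% confidence bounds, in either direction; inactive = both scores lie inside the 99.7% bounds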
# PLAP activator: human PLAP activation. actives 1.2% (n = 96,000). activation fold at 20 µM. purified PLAP enzyme, luminescent substrate read-out; hits give high values. P05187. AID 696; in the data active = activation fold above about 2
# PostGolgi ctrl: yeast control strain growth, post-Golgi counter-screen; efflux-deficient yeast background strain, growth absorbance A615, 16 h; inhibition, % at 10 µM; actives 5% (n = 98,000); AID 738
# A number is an active result; n = inactive; x = not tested or not shown. Rule as the data show it, unless noted: active = inhibition above about 30%; inactive = the rest.
SMILES,PostGolgi yeast,D1 mod,Cav3 T inh,DAT uptake mod,PLAP activator,PostGolgi ctrl
Cn1c(NCCO)nc2c(c1=O)C1(CCCCC1)Cc1ccccc1-2,n,n,n,n,n,50
CC(=O)N(CCC(Cc1ccccc1)c1ccc2c(c1)OCO2)Cc1ccccc1F (stereo not drawn),n,x,x,x,n,36.2
O=c1ccn(-c2cccc(C(F)(F)F)c2)nc1-c1ccn(-c2cccc(Cl)c2)n1,n,x,-5.7,n,n,50
Cc1cc(C)n(-c2cc(-c3ccccc3)nc(C)n2)n1,n,n,n,n,n,n
Cc1ccc2c(c1)N(Cc1ccncc1)C(=O)C(C)O2 (stereo not drawn),n,n,n,n,n,n
COc1ccc(C(c2nnnn2C(C)(C)C)N2CCN(c3nc4ccccc4s3)CC2)cc1OC (stereo not drawn),n,n,-4.03,n,n,n
CCOC(=O)C1CCN(C(=O)Nc2ccc(OC)c(OC)c2)CC1,n,n,n,n,n,n
Cc1cccc(Oc2nc(-c3ccccc3)cc(C)c2S(C)(=O)=O)c1C,n,x,-3.9,n,n,n
CCN1C(=O)c2cccc3c(S(=O)(=O)NCCc4c[nH]c5ccccc45)ccc1c23,n,x,n,n,n,n
Cc1cccc(-n2ncc3c(N(C)Cc4ccccc4)ncnc32)c1,x,x,n,n,x,x
COc1ccc(-n2c(Cc3cccn3C)nnc2SCC(=O)Nc2cccc(C)c2C)cc1,n,n,-4.03,n,n,n
CCc1nc(N2CCCC2)c(C#N)c2c1CCCC2,n,x,n,n,n,n
CS(=O)(=O)N(CC(=O)N1CCN(c2ccccc2)CC1)c1ccc(Cl)c(C(F)(F)F)c1,n,x,-5.3,n,n,n
O=C(NCC1COc2ccccc2O1)C1C2C=CC3(CN(Cc4ccccc4Cl)C(=O)C13)O2 (stereo not drawn),n,n,-8.7,n,n,n
N#Cc1c(NC(=O)CSc2nnc(-c3ccccc3O)n2-c2ccccc2)sc2c1CCCC2,n,n,-4.8,n,n,40
CCCOC(=O)CSC1=C(C#N)C(c2ccccc2OC)C(C#N)C(=O)N1 (stereo not drawn),n,x,n,n,n,n
CCOC(=O)c1cc(C#N)c(NCc2ccccc2)nc1C,n,n,n,n,n,n
COc1ccc(CN2C3CCCC2CC(NC(=O)Nc2ccccc2)C3)cc1 (stereo not drawn),x,x,n,n,x,x
CCOc1cc(/C=C(/C#N)C(=O)Nc2ccc(O)cc2)cc(Br)c1O,n,x,-7.94,-3.4,n,n
S=C(NCc1ccco1)Nc1ccc(Cl)c(Cl)c1,n,x,n,n,n,40.9
O=C(O/N=C1/CCSc2ccccc21)c1ccc(F)cc1,n,x,-4.7,n,n,n
O=C1NC(Nc2nccs2)(C(F)(F)F)C(=O)N1CCc1ccccc1 (stereo not drawn),n,n,n,n,2,n
COCCCn1c(SCc2nnc(-c3ccc(OC)c(OC)c3)o2)nc2ccccc2c1=O,x,x,n,n,x,x
Cc1ccc2nc(NC(=O)C(NS(=O)(=O)c3cccc4nsnc34)C(C)C)sc2c1 (stereo not drawn),n,x,n,n,n,n
CCN1CCN(C(=O)c2cc3nc(-c4ccccc4)cc(C(F)(F)F)n3n2)CC1,n,n,n,n,n,n
SMILES,PostGolgi yeast,D1 mod,Cav3 T inh,DAT uptake mod,PLAP activator,PostGolgi ctrl
COC(=O)c1cc2cc(NS(=O)(=O)c3ccc(C)cc3)ccc2s1,n,x,n,n,x,52
C=CCN1c2ccccc2[C@]23C[C@@H](C(=O)OC)N(C(=O)NCCC)C2=NC(C(=O)OC)=C(C(=O)OC)[C@H]13,x,x,n,n,x,x
COc1cc(/C=C(\C#N)C(=O)Nc2ccc(SC(F)F)cc2)cc(OC)c1OC,n,x,n,n,n,n
COc1ccc(-c2nnc(SCC(=O)NCc3cccs3)n2CC(C)C)cc1,n,x,x,n,n,n
Cc1oc(C)c2c(=O)ccc3c(c12)OC(N)=C(C#N)C3c1ccc(F)cc1 (stereo not drawn),n,n,-3.3,n,n,n
CCOC(=O)c1oc2cccc(OCC(O)CNC(C)C)c2c1C (stereo not drawn),n,n,x,x,n,n
O=C(NCc1ccco1)c1cc2sccc2n1Cc1ccccc1,x,x,-5.6,n,x,x
COc1ccc(CCNc2oc(COc3ccccc3F)nc2C#N)cc1,n,n,-5.9,n,n,n
COc1ccc(-n2c(SCC(=O)NNC(=O)c3ccccc3C)nnc2-c2ccncc2)cc1,n,x,n,n,2.1,n
CN1CCC(N(C)C(=O)c2ccccc2Nc2ccc(SC(F)F)cc2)CC1,n,n,n,n,n,n
